Several values for one entry are separate records, joined by “and”; a condition that tells them apart may be missing. Equal entries are not always repeated. Records with an inconclusive call do not appear. Where a call stands in place of a potency, no number is given. Some compounds were tested as several samples or in several runs, with calls that do not always agree. Activity calls are given as the source filed them. Unless noted, calls follow the shape of the dose curve; as a rule, active = well fitted curve in the direction sought with a large enough effect in the repeat runs; inconclusive = weak or mixed curves; inactive = no such curve, though single readings can be large; an effect the other way counts as inactive or inconclusive.
Columns and labels:
[1] = target: Acetylcholinesterase (Homo sapiens) (UniProt P22303); assay: Acetylcholinesterase (AChE) small molecule antagonists: enzyme-based qHTS assay (AID 1347397; calls by dose curve; also: nearly all actives have a fitted effect of over 55% in size); details: Potency: AChE enzyme activity inhibition; outcome: AChE enzyme activity inhibition; series mostly up to 115 µM
Sequence of Acetylcholinesterase (Homo sapiens) (P22303 whole entry, looked up): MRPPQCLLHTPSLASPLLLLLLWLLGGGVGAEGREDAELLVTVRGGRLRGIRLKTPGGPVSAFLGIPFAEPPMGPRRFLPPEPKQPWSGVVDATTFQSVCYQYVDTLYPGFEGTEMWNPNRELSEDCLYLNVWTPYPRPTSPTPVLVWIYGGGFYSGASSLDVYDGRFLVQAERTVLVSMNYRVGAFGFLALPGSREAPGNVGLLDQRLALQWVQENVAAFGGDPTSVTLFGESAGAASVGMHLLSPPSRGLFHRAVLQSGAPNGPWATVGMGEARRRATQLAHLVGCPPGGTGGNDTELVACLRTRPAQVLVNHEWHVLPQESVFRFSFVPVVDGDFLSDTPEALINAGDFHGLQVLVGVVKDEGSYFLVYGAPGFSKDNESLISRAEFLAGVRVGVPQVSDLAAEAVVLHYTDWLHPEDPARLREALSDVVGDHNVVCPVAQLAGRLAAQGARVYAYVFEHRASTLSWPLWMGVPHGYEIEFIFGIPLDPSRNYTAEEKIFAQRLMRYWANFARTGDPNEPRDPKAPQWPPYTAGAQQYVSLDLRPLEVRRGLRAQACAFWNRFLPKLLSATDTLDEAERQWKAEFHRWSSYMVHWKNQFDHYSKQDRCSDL
Outline: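 First, recombinant human AChE (50 mU/mL as dispensed) received test compound or DMSO. Second, plates stood 30 min at room temperature. Third, DTNB and acetylthiocholine were added, followed by 10 min at room temperature and colorimetric detection.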

[2] = target: Acetylcholinesterase (Homo sapiens) (UniProt P22303); assay: Acetylcholinesterase (AChE) small molecule antagonists: fluorescence cell-based qHTS assay (AID 1347398; calls by dose curve; also: nearly all actives have a fitted effect of over 50% in size); details: SH-SY5Y cells; Potency: AChE activity; outcome: AChE activity; series mostly up to 115 µM
Outline: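 Homogeneous quantitative HTS format. SH-SY5Y cells seeded at 2,000 per well settle overnight at 37 C. Compound pretreatment runs 30 min (37 C, 5% CO2); substrate/probe mix then reacts 40 min at RT before reading 490/520 nm.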

[3] = target: Acetylcholinesterase (Homo sapiens) (UniProt P22303); assay: Acetylcholinesterase (AChE) small molecule antagonists: enzyme-based qHTS assay with human liver microsomes (AID 1347399; calls by dose curve; also: nearly all actives have a fitted effect of over 60% in size); details: Potency: qHTS inhibition; outcome: qHTS inhibition; series mostly up to 115 µM
Outline: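 Recombinant human AChE (50 mU/mL in the enzyme mix) and human liver microsomes (0.25 mg/mL final) were preincubated with compound and NADPH (0.25 mg/mL final) for 30 min at 37 C. Acetylthiocholine/DTNB was then added; thiocholine was read colorimetrically after 10 min at room temperature.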

[4] = target: Cytochrome P450 2C9 (Homo sapiens) (UniProt P11712); assay: Cytochrome P450 Family 2 Subfamily C Member 9 (CYP2C9) small molecule antagonists: luciferase reporter qHTS assay (AID 1671198); details: P450-Glo CYP2C9 enzyme assay, luciferin luminescence; series mostly up to 115 µM; also: nearly all actives have a fitted effect of over 50% in size
Sequence of Cytochrome P450 2C9 (Homo sapiens) (P11712 whole entry, looked up): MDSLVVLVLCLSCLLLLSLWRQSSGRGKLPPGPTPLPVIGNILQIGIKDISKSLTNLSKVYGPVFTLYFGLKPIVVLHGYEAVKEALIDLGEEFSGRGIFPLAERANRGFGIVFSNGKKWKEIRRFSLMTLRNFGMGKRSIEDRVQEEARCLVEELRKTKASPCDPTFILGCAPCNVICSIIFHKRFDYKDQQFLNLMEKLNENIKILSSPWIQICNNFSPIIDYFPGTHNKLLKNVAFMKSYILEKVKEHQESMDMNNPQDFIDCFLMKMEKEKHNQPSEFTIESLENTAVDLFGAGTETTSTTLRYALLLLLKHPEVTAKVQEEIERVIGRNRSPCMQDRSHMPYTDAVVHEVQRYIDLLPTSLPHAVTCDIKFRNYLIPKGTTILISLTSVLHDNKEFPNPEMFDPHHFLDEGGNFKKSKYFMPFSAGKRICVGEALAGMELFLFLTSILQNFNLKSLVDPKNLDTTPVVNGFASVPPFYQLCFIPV
Outline: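 Enzyme-substrate mix preincubated with compound 10 min at room temperature; reaction started with NADPH regeneration solution, 1 h 37C. Luminescent luciferin product read after 20 min detection reagent.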

[5] = target: Cytochrome P450 1A2 (Homo sapiens) (UniProt P05177); assay: Cytochrome P450 Family 1 Subfamily A Member 2 (CYP1A2) small molecule antagonists: luciferase reporter qHTS assay (AID 1671199); details: P450-Glo CYP1A2 enzyme, luciferin luminescence, 1 h; series mostly up to 115 µM; also: nearly all actives have a fitted effect of over 50% in size
Sequence of Cytochrome P450 1A2 (Homo sapiens) (P05177 whole entry, looked up): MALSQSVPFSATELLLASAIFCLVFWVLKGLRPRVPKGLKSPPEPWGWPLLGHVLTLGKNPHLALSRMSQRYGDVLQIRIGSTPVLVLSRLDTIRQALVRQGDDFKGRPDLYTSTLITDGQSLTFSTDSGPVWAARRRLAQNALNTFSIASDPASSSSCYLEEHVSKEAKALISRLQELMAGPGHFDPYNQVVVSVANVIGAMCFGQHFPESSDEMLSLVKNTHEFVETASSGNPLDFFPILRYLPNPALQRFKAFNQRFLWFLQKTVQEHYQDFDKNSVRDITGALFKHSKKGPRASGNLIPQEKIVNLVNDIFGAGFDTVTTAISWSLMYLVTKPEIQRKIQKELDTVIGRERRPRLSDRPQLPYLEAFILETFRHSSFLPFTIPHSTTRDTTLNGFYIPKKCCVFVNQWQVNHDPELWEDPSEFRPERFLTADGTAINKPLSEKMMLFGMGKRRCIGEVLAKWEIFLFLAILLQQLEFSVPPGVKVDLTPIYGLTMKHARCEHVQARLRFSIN
Outline: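 Read-out is luminescence from luciferin detection reagent (20 min) proportional to CYP1A2 activity; compounds in DMSO preincubated 10 min with enzyme and proluciferin substrate, then NADPH regeneration solution, 1 h, room temperature.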

[6] = target: Voltage-gated inwardly rectifying potassium channel KCNH2 (Homo sapiens) (UniProt Q12809); assay: Human Ether-a-go-go-Related Gene (hERG) channel small molecule antagonists: fluorescence cell-based qHTS assay (AID 1671200); details: hERG-U2OS cells, FluxOR thallium flux fluorescence; series mostly up to 76.8 µM; also: nearly all actives have a fitted effect of over 50% in size
Sequence of Voltage-gated inwardly rectifying potassium channel KCNH2 (Homo sapiens) (Q12809 whole entry, looked up): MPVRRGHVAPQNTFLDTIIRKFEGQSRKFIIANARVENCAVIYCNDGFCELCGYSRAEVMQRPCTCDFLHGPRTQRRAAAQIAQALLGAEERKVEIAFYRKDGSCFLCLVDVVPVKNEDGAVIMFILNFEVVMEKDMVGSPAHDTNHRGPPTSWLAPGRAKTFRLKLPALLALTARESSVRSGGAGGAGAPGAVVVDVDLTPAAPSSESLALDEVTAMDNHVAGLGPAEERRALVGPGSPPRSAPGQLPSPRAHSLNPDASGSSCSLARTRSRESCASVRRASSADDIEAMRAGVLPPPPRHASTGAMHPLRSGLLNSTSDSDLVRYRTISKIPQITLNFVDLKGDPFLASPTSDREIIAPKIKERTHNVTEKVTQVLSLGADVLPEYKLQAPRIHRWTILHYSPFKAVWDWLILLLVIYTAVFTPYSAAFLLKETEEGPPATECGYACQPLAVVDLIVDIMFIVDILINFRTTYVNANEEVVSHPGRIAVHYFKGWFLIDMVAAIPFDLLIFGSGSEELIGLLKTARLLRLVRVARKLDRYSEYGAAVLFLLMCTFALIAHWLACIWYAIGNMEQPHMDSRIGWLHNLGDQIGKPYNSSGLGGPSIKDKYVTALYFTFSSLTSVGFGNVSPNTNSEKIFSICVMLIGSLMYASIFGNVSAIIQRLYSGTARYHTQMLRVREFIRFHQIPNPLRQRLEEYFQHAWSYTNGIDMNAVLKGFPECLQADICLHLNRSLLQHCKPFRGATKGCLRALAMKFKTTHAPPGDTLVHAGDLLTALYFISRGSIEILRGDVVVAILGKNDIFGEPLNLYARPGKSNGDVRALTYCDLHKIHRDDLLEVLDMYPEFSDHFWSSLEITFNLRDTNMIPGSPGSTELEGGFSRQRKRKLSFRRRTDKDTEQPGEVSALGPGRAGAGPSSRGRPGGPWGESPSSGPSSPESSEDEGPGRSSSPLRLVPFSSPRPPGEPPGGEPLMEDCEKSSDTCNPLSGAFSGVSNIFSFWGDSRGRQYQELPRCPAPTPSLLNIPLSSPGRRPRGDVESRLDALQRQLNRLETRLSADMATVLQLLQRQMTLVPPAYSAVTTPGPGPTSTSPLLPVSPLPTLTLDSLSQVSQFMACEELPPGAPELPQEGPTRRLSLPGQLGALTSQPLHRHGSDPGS
Outline: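 hERG-U2OS cells plated overnight at 37 C, loaded with FluxOR II dye 1 h at RT in dark; after 10 min, thallium stimulus added. Fluorescence (480/540 nm) read kinetically for 2 min at 1 s intervals.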

[7] = target: Cytochrome P450 3A4 (Homo sapiens) (UniProt P08684); assay: Cytochrome P450 Family 3 Subfamily A Member 4 (CYP3A4) small molecule antagonists: luciferase reporter qHTS assay (AID 1671201); details: P450-Glo CYP3A4 enzyme, luciferin luminescence, 1 h; series mostly up to 115 µM; also: nearly all actives have a fitted effect of over 50% in size
Sequence of Cytochrome P450 3A4 (Homo sapiens) (P08684 whole entry, looked up): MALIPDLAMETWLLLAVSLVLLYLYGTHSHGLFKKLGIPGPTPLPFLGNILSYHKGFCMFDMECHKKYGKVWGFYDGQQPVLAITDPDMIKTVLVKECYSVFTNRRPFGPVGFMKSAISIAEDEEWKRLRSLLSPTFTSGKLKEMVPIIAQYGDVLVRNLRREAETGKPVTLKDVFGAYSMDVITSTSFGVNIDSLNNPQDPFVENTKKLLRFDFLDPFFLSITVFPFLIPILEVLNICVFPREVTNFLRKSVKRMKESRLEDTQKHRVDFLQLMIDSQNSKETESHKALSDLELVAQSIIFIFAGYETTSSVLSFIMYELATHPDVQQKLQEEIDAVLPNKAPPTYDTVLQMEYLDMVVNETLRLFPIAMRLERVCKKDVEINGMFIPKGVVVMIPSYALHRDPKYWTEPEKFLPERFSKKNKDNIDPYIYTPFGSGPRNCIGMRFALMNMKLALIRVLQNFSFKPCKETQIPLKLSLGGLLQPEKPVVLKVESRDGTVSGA
Outline: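 P450-Glo CYP3A4 luminescent assay: compounds preincubated 10 min at room temperature with enzyme and proluciferin substrate, NADPH regeneration added, 1 h room-temperature reaction, stopped with luciferin detection reagent; luminescence read after 20 min. Ketoconazole positive control.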

[8] = target: Cytochrome P450 2D6 (Homo sapiens) (UniProt P10635); assay: Cytochrome P450 Family 2 Subfamily D Member 6 (CYP2D6) small molecule antagonists: luciferase reporter qHTS assay (AID 1671196); details: P450-Glo CYP2D6 enzyme assay, luciferin luminescence, 1 h; series mostly up to 115 µM; also: nearly all actives have a fitted effect of over 50% in size
Sequence of Cytochrome P450 2D6 (Homo sapiens) (P10635 whole entry, looked up): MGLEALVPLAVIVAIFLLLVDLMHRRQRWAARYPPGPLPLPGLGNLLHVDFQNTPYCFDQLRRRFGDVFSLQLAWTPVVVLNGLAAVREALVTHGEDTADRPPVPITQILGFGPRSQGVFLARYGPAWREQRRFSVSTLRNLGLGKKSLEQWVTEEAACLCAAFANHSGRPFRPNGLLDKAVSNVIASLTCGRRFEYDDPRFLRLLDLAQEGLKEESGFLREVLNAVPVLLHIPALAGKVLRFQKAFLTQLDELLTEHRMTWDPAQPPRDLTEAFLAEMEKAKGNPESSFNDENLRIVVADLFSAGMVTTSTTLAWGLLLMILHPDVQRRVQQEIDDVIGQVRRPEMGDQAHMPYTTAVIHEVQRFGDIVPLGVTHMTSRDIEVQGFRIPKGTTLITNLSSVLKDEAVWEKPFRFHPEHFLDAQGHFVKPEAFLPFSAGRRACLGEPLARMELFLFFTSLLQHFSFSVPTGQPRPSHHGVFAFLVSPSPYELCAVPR
Outline: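 Chemicals tested for interference with CYP2D6 activity; proluciferin substrate, NADPH regeneration, 1 h at room temperature, luminescent detection.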

[9] = target: Cytochrome P450 2C19 (Homo sapiens) (UniProt P33261); assay: Cytochrome P450 Family 2 Subfamily C Member 19 (CYP2C19) small molecule antagonists: luciferase reporter qHTS assay (AID 1671197); details: P450-Glo CYP2C19 enzyme, luciferin luminescence, 1 h; series mostly up to 115 µM; also: nearly all actives have a fitted effect of over 65% in size
Sequence of Cytochrome P450 2C19 (Homo sapiens) (P33261 whole entry, looked up): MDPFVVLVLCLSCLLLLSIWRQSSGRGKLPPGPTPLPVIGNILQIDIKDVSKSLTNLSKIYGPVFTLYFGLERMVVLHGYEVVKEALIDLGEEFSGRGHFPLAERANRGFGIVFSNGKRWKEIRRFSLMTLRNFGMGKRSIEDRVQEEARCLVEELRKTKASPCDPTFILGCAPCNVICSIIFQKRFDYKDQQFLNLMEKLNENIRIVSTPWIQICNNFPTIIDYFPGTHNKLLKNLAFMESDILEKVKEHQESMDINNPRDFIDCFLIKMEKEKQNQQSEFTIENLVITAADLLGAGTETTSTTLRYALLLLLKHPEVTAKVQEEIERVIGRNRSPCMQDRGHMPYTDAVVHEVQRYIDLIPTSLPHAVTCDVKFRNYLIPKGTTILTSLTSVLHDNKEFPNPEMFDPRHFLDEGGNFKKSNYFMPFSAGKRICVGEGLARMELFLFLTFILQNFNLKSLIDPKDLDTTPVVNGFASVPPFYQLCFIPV
Outline: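 First, compounds are pinned into enzyme-substrate mix and held 10 min at room temperature. Second, NADPH regeneration solution is added and plates incubate 1 h at 37C. Third, detection reagent is added and luminescence read after 20 min.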
Potency is read from the fitted curve at half-maximal effect.

Compound	Potency [1]	Potency [2]	Potency [3]	Potency [4]	Potency [5]	Potency [6]	Potency [7]	Potency [8]	Potency [9]
NC(=O)CF	inactive	inactive	inactive	inactive	inactive	inactive	inactive	–	–
CCOC(C(=O)OCCN(C)C)(c1ccccc1)c1ccccc1	inactive	inactive	–	11 µM (active)	inactive	inactive	–	2.75 µM (active)	–
O=C1CC[C@@]2(O)[C@H]3Cc4ccc(O)c5c4[C@@]2(CCN3CC2CC2)[C@H]1O5	inactive	inactive	inactive	–	inactive	inactive	inactive	–	–
CC(Cl)C(=O)O (stereo not given)	inactive	inactive	inactive	–	inactive	inactive	–	–	inactive
CCCCCBr	inactive	inactive	–	–	inactive	inactive	–	inactive	inactive
CCc1cnc(C2=NC(C)(C(C)C)C(=O)N2)c(C(=O)O)c1 (stereo not given)	inactive	inactive	–	inactive	inactive	inactive	inactive	inactive	inactive
O=C(O)c1cc(I)cc(I)c1I	inactive	inactive	inactive	–	–	inactive	inactive	–	–
C[C@]12C=CC3=C4CCC(=O)C=C4CC[C@H]3[C@@H]1CC[C@@H]2O	inactive	inactive	inactive	35.3 µM (active) and 30.1 µM (active)	39.7 µM (active)	inactive	31.5 µM (active) and inactive	–	–
Nc1cccc2ccccc12	inactive	inactive	–	35.8 µM (active) and 50.2 µM (active)	10.1 µM (active) and 5.64 µM (active)	inactive	–	31.9 µM (active) and 31.7 µM (active)	–
CN[C@@H](C)[C@H](O)c1ccccc1	inactive	inactive	inactive	inactive	inactive	inactive	inactive	–	–
CCN(C(C)=O)c1cccc(-c2ccnc3c(C#N)cnn23)c1	inactive	inactive	–	–	inactive	inactive	inactive	inactive	27.5 µM (active)
CCCN(CCC)C(=O)Cc1c(-c2ccc(Cl)cc2)nc2ccc(Cl)cn12	inactive	inactive	–	9.77 µM (active)	16.2 µM (active)	–	–	–	–
CCOP(=S)(OCC)Oc1ccc(S(C)=O)cc1 (stereo not given)	inactive	–	–	0.252 µM (active)	3.99 µM (active)	inactive	–	inactive	0.113 µM (active)
C=CC(C)(CCC=C(C)C)OC(=O)c1ccccc1N (stereo not given)	–	–	–	–	–	inactive	–	–	–
CCCN(CCOc1c(Cl)cc(Cl)cc1Cl)C(=O)n1ccnc1	inactive	–	–	457 nM (active) and 796 nM (active)	129 nM (active) and 224 nM (active)	12.6 µM (active) and 19.5 µM (active)	32.4 nM (active) and 100 nM (active)	363 nM (active) and 1 µM (active)	–
CCOC(=O)c1cn2nc(OP(=S)(OCC)OCC)cc2nc1C	–	39.9 µM (active)	2 µM (active)	–	8.94 µM (active)	–	28.3 µM (active)	25.2 µM (active)	2.52 µM (active)
N#CC1(N=NC2(C#N)CCCCC2)CCCCC1	inactive	inactive	–	11.2 µM (active)	inactive	38.9 µM (active)	–	–	5.03 µM (active)
[Cl-].[Cl-].[Hg+2]	–	–	–	–	–	38.7 µM (active) and 6.92 µM (active)	–	–	–
O=C1NC(=O)C(=O)C(=O)N1	inactive	inactive	–	inactive	inactive	inactive	inactive	inactive	–
Clc1ccc(Cl)c(Cl)c1	–	–	–	–	–	inactive	–	–	–
COCc1cnc(C2=NC(C)(C(C)C)C(=O)N2)c(C(=O)O)c1 (stereo not given)	inactive	inactive	–	35.6 µM (active)	–	inactive	inactive	inactive	–
C[N+]1(CCF)[C@@H]2CC[C@H]1CC(OC(=O)C(O)(c1ccccc1)c1ccccc1)C2 (stereo not given in full)	inactive	–	inactive	–	inactive	inactive	inactive	17.4 µM (active)	inactive
C[N+](C)(C)CCOC(=O)C(O)(c1ccccc1)c1ccccc1	inactive	inactive	–	inactive	inactive	inactive	inactive	15.5 µM (active)	–
CCOC(=O)NC(O)C(Cl)(Cl)Cl (stereo not given)	inactive	inactive	–	–	inactive	inactive	inactive	inactive	–
O=S(=O)(Cl)Cl	inactive	inactive	–	inactive	inactive	inactive	inactive	inactive	–
Cc1ncc(C[n+]2csc(CCO)c2C)c(N)n1	–	–	–	–	–	inactive	–	–	–
COc1ccccc1N1CCNCC1	–	–	–	inactive	inactive	inactive	–	inactive	inactive
c1ccc2c(c1)-c1cccc3cccc-2c13	–	–	–	–	–	inactive	–	–	–
O=C(NCNC(=O)NC1C(=O)NC(=O)N1CO)NC1C(=O)NC(=O)N1CO (stereo not given)	–	–	–	–	–	inactive	–	–	–
CC(C)c1ccc(OP(=O)(Oc2ccc(C(C)C)cc2)Oc2ccc(C(C)C)cc2)cc1	28.5 µM (active) and 28.3 µM (active)	–	inactive	–	22.6 µM (active) and 15.9 µM (active) and 17.8 µM (active)	17.5 µM (active) and 21.9 µM (active)	inactive	–	–
